A selection: hits, their analogues and other compounds. The true share with any hit is near 3.1%.
MBD2 DNA inh: blocks human MBD2 binding to methylated DNA; Q9UBB5; AID 686964; inhibition, % at 4.4 µM; 0.31% of 370,000 active; TR-FRET, MBD2 binding to methylated oligonucleotide; in the data active = inhibition above about 13%
Target sequence (Q9UBB5 whole entry, looked up): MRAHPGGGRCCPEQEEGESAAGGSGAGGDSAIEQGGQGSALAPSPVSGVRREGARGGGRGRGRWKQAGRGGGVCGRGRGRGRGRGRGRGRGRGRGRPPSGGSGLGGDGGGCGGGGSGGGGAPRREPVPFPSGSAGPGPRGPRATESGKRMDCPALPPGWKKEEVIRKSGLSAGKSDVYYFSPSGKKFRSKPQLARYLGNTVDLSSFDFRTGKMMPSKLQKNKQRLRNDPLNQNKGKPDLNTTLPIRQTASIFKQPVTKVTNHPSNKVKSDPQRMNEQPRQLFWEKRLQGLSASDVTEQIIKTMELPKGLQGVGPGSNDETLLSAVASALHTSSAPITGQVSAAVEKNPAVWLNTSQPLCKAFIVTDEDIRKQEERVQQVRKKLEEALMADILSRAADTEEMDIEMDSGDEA
LEDGF integ inh: blocks HIV-1 LEDGF/p75-dependent DNA integration | TR-FRET IN-LEDGF/p75 DNA integration, Eu/Cy5 | inhibition, % at 3.7 µM | 0.64% of 370,000 active | AID 743269;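 active = inhibition above the screen-wide mean plus 3 SD, cut at about 13% in these data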;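 note: signal is the Cy5 over europium emission ratio at 671 and 618 nm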
KLK7 zymogen act: proKLK7 (human) activation, primary screen; P49862; AID 652039; purified proKLK7, EDANS-DABCYL substrate fluorescence; 100% is mature enzyme control, 0% vehicle; 0.9% of 370,000 active; activation, % at 7 µM;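 active = activation above the mean of all tested compounds plus 3 SD, computed per campaign excluding outliers beyond control limits, cut at about 13% in these data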
Target sequence (P49862 whole entry, looked up): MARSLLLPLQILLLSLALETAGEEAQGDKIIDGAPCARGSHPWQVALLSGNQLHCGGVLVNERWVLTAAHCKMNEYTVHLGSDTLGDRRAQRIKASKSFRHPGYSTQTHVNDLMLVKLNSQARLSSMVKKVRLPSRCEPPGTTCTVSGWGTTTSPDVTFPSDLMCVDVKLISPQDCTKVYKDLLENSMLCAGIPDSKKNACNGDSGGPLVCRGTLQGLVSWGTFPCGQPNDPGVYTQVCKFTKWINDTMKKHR
Rin1 Abl inh: human Rin1-Abl interaction inhibition; P00519+Q13671; TR-FRET Rin1/Abl binding, biochemical; inhibition, % at 7.35 µM; 0.4% of 360,000 active; in the data active = inhibition above about 5%, passing the limit was not always enough
Neddyl block: blocks human cullin neddylation; P61081+Q13564; TR-FRET cullin neddylation, biochemical; calls only at 25 µM; 0.58% of 360,000 active; AID 651699; in the data active = inhibition above about 36%
UHRF1 binding: blocks human UHRF1 binding to methylated DNA; inhibition, % at 4.4 µM; UHRF1 binding to methylated oligo, TR-FRET; Q96T88; 0.75% of 370,000 active; in the data active = inhibition above about 21%;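 note: UHRF1 SRA domain binding a hemimethylated CpG hairpin DNA probe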
Rin1-Abl confirm: Rin1-Abl interaction inhibition confirmation | TR-FRET Rin1-Abl binding, purified proteins | inhibition, % at 7.35 µM | shares compounds with Rin1 Abl inh | 49% of 1,300 active | AID 602124
GFP quench: counter-screen for Rin1-Abl inhibitors: GFP fluorescence quenchers; shares compounds with Rin1 Abl inh; inhibitors/quenchers counterscreen; inhibition, % at 6.75 µM; 8.5% of 1,300 active; AID 602125;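 note: ABL1-eGFP fusion protein alone without its partner RIN1-SBP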
GFP quench DR: GFP fluorescence interference dose response; GFP fluorescence interference/quenching counterscreen; 230 tested, under 10 active; shares compounds with Rin1 Abl inh; AID 602182; IC50, µM; call rule not given here;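 note: ABL1-eGFP fusion protein alone without its RIN1 binding partner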
Of the large screens only hits and unclear results are named; the others gave an inactive call (follow-up assays come after a bar, where shown). Cut-off read from the data, not from the text of the source, unless noted: active = inhibition above about 6.5%; inactive = the rest.

Cc1ccc(NC2=C(N3CCOCC3)C(=O)c3ccccc3C2=O)cc1	LEDGF integ inh 30, Rin1 Abl inh 12 | Rin1-Abl confirm inactive | GFP quench inactive
Cc1cc(C)c(S(=O)(=O)N2CCCC(C(=O)N3CCOCC3)C2)c(C)c1 (stereo not drawn)	Rin1 Abl inh 11 | Rin1-Abl confirm 8.9 | GFP quench inactive
CCN(CC)CCNc1ncnc2c1sc1nc(N3CCOCC3)c3c(c12)CCCC3	Rin1 Abl inh 11 | Rin1-Abl confirm inactive | GFP quench inactive
S=C(c1ccccc1)N1CCN(c2ccccc2)CC1	none
CC1=NN(c2ccccc2)C(=O)/C1=C\c1ccc(Oc2ccc([N+](=O)[O-])cc2[N+](=O)[O-])cc1	MBD2 DNA inh 15, LEDGF integ inh 31, Rin1 Abl inh 7.4 | Rin1-Abl confirm inactive | GFP quench inactive
C#CCOCCOCCOCCNc1nc(N2CCOCC2)nc(N2CCN(C(=O)[C@H](Cc3ccc(O)cc3)n3cc([C@@H](N)C(C)CC)nn3)CC2)n1 (stereo partly drawn)	Rin1 Abl inh 11 | Rin1-Abl confirm 14 | GFP quench inactive
CC1CCc2c(sc(NC(=O)c3ccco3)c2C(=O)O)C1 (stereo not drawn)	none
O=C(CN1C(=O)c2ccccc2C1=O)Nc1ccccc1F	none
COc1ccccc1CNc1nc(NCc2ccc(NC(C)=O)cc2)c2sccc2n1	Rin1 Abl inh 10 | Rin1-Abl confirm 7.8 | GFP quench inactive
COc1cccc(CN(C)C(=O)CN2C(=O)NC(c3ccccc3)(c3ccccc3)C2=O)c1	none
CC(C)(C)c1ccc(S(=O)(=O)N2CCC(NC(=O)c3ccco3)CC2)cc1	none
COC(=O)Nc1nc(-c2ccc(F)cc2)c(C)s1	Rin1 Abl inh 5.2 | Rin1-Abl confirm inactive | GFP quench inactive
CCNS(=O)(=O)c1ccc2nc(NC(=O)/C=C/c3cc(OC)c(OC)c(OC)c3)sc2c1	none (not shown: Neddyl block)
Oc1ccc(N=Cc2ccc(O)c(O)c2)cc1	none (no result: MBD2 DNA inh, LEDGF integ inh, KLK7 zymogen act, UHRF1 binding)
c1coc(-c2nnc3n2N=C(c2ccc4c(c2)OCO4)CS3)c1	none (no result: Rin1 Abl inh, Neddyl block)
COc1ccc(CNC(=O)c2cccc3c(-c4cnn(C)c4)coc23)cc1OC	Rin1 Abl inh 12 | Rin1-Abl confirm inactive | GFP quench inactive
Cc1c(C=O)c2cc(OCc3ccccc3)ccc2n1C	none
Cc1cc(=O)oc2cc(OCC3CC(c4ccccc4)=NO3)ccc12 (stereo not drawn)	Rin1 Abl inh 11 (no result: MBD2 DNA inh, LEDGF integ inh, KLK7 zymogen act, UHRF1 binding) | Rin1-Abl confirm inactive | GFP quench inactive
COCCNS(=O)(=O)c1ccc2c(c1)Cc1cc(S(=O)(=O)NCCOC)ccc1-2	none
COC(=O)C(N)Cc1ccc(O)c(O)c1 (stereo not drawn)	none
Fc1ccccc1-c1n[nH]c(=S)n1N=Cc1ccc(-c2ccccc2)cc1	none (no result: Rin1 Abl inh, Neddyl block)
CC(=O)Nc1ccc(NC(=O)C2CC(=O)N=C(N)S2)cc1 (stereo not drawn)	none
C[C@@H]1CCN(C2CC2)S(=O)(=O)c2ccc(N3CC[C@H](N(C)C)C3)cc2O1	none (no result: Rin1 Abl inh, Neddyl block)
COc1ccccc1C(=O)NCC1CCN(c2ccc(S(=O)(=O)N3CCOCC3)cc2)CC1	Rin1 Abl inh 22 | Rin1-Abl confirm 13 | GFP quench inactive
CCn1cc(C(=O)NCCCOC(C)C)c(=O)c2cc(S(=O)(=O)N3CCC(C)CC3)ccc21	Rin1 Abl inh 13 | Rin1-Abl confirm inactive | GFP quench inactive
O=C(Nc1cccc(NC(=O)c2cccnc2)c1)c1cccnc1	Rin1 Abl inh 8.6 (no result: MBD2 DNA inh, LEDGF integ inh, KLK7 zymogen act, UHRF1 binding) | Rin1-Abl confirm inactive | GFP quench inactive
Oc1c(CN2CCCCC2)cc(Br)c2cccnc12	Rin1 Abl inh 11 | Rin1-Abl confirm 8.0 | GFP quench inactive
CCCC(=O)Nc1ccc(N2CCCCC2)cc1	none
COc1cccc(C(=O)Nc2cccc(SC)c2)c1	Rin1 Abl inh 6.3 | Rin1-Abl confirm inactive | GFP quench inactive
C#CCOCCOCCOCCNc1nc(N2CCN(C(=O)C(Cc3ccc(O)cc3)n3cc(C(N)C(C)CC)nn3)CC2)nc(N2CCN(C(=O)C(Cc3ccc(O)cc3)n3cc(C(N)C(C)CC)nn3)CC2)n1 (stereo not drawn)	none
O=c1c2cc(N3CCOCC3)ccc2[nH]c(=S)n1Cc1ccc(Cl)cc1	none (not shown: Neddyl block)
Oc1ccc(N=Cc2cc(Br)c(N3CCOCC3)o2)cc1	none
O=[N+]([O-])c1nc2ccccc2[nH]1	none
CN(C)CCNc1ncnc2c1sc1nc(N3CCCC3)c3c(c12)CC(C)(C)OC3	Rin1 Abl inh 7.2, UHRF1 binding 23 | Rin1-Abl confirm 10 | GFP quench inactive
COc1ccc(NC(=O)C2CCCN(c3ncnc4onc(-c5ccc(F)cc5)c34)C2)cc1 (stereo not drawn)	Rin1 Abl inh 9.2 | Rin1-Abl confirm inactive | GFP quench inactive
COc1ccc(C(=O)NC(=S)Nc2cccnc2)cc1OC	Rin1 Abl inh 8.9 | Rin1-Abl confirm inactive | GFP quench inactive
CN(Cc1ccccc1)C(=O)c1nc2ccccn2c1CN1CCc2sccc2C1	Rin1 Abl inh 9.8 | Rin1-Abl confirm inactive | GFP quench inactive
Cc1ccccc1CCNC(=O)c1cc(C2CC2)nc2c1cnn2C(C)C	none (not shown: Neddyl block)
CCc1ccc(-c2n[nH]nc2C2=CC(=O)C[C@H](c3ccc(F)cc3)C2)cc1	none
O=c1[nH]c2ccccc2n1CCCSCCCn1c(=O)[nH]c2ccccc21	Rin1 Abl inh 8.7 | Rin1-Abl confirm 14 | GFP quench inactive
CCOC(CCn1c(SCC(=O)Nc2cc(C)on2)nc2ccccc2c1=O)OCC	Rin1 Abl inh 9.4 | Rin1-Abl confirm inactive | GFP quench inactive
O=C(Nc1nncs1)c1cc(-c2ccco2)nc2ccccc12	none
O=C1Nc2cccnc2N(C(=O)CCl)c2ccccc21	Rin1 Abl inh 43 | Rin1-Abl confirm inactive | GFP quench inactive
CCOC(=O)c1ccc2ncc(C(=O)OCC)c(NCCN(C)C)c2c1	Rin1 Abl inh 7.9 (not shown: Neddyl block) | Rin1-Abl confirm inactive | GFP quench inactive
COc1ccccc1CC(NC(C)=O)C(=O)NC1CCN(S(=O)(=O)c2ccc(NC(C)=O)cc2)CC1 (stereo not drawn)	Rin1 Abl inh 12 | Rin1-Abl confirm inactive | GFP quench inactive
S=c1[nH]nc(-c2ccc(Cl)cc2)n1/N=C/C=C/c1ccco1	none
Cc1ccc2[nH]c(=O)c(C(c3nnnn3C(C)(C)C)N(Cc3ccco3)CC3CCCO3)cc2c1 (stereo not drawn)	none

Screens: PubChem BioAssay, several laboratories
